Source: PubChem BioAssay (Buhrlage Lab, Dana-Farber Cancer Institute and Novartis Institutes for BioMedical Research (Cambridge, Mass))
USP7 block: human USP7 deubiquitinase inhibition | 0.3% of 47,000 active | Q93009 | inhibition, % at 20 µM | purified USP7, Ub-rhodamine cleavage fluorescence
USP28 inh: inhibitors of human USP28 deubiquitinase | 3% of 47,000 active | purified USP28, Ub-rhodamine cleavage fluorescence, 30 min | inhibition, % at 25 µM
UCHL1 inh: human UCHL1 deubiquitinase inhibition; P09936; purified UCHL1, Ub-rhodamine cleavage fluorescence; inhibition, % at 20 µM; 0.2% of 47,000 active
OTUD3 block: human OTUD3 deubiquitinase inhibition; purified OTUD3, Ub-rhodamine fluorescence, 2 h; 0.7% of 47,000 active; Q5T2D3; inhibition, % at 25 µM
Target sequence (Q5T2D3 whole entry, looked up): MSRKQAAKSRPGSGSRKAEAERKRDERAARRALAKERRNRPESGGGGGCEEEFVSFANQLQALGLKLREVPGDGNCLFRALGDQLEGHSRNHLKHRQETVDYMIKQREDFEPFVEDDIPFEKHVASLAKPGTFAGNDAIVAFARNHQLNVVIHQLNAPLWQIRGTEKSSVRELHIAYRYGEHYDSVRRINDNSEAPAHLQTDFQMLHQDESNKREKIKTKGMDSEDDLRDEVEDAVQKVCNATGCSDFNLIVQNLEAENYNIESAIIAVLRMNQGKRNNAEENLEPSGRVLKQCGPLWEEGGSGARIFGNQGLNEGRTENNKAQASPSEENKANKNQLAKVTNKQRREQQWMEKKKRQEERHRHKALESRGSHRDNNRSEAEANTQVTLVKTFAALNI
USP8 inh: human USP8 deubiquitinase inhibition | purified USP8, Ub-rhodamine cleavage fluorescence, 30 min | inhibition, % at 20 µM | 4.2% of 47,000 active
USP10 inh: human USP10 deubiquitinase inhibition. Q14694. purified USP10, Ub-rhodamine fluorescence, 60 min. inhibition, % at 20 µM. 1.1% of 47,000 active. AID 1645856
* hit, by the source's call; · = not tested or not shown. Most compounds without a hit are left out; they make up all but 6.8% or so of the library. No stated cut-off is given here; in the data, active means inhibition above about 30%; inactive means the rest.

SMILES | USP7 block | USP28 inh | UCHL1 inh | OTUD3 block | USP8 inh | USP10 inh
COc1cc(O)c2c(O)c3c(cc2c1)C[C@@]1(O)CC(=O)C(C(N)=O)=C(O)[C@@]1(O)C3=O | 65* | 41* | 70* | 46* | -9 | 11
CN(C)S(=O)(=O)c1cccc(C(=O)OCc2ccccc2C#N)c1 | 0 | 36* | 1 | 8 | -1 | 0
Cc1cccc(NC(=O)c2cnc(N3CCCCC3)c3ccccc23)n1 | -7 | 21 | 0 | -16 | 36* | -3
O=C(NC[C@H]1OC[C@@H]2CCN(c3ccccn3)C[C@@H]21)c1ccnnc1 | 10 | 1 | 2 | 1 | -21 | -2
O=C(Nc1ccccc1Cc1ccccc1)c1nc2n(n1)-c1ccccc1S(=O)(=O)N2 | 17 | 10 | 4 | 9 | 59* | 46*
C[C@@H]1/C=C/CC/C=C/C(=O)[C@H](C)[C@@H]2CC[C@@H](C)[C@@](O)(O2)C(=O)C(=O)N2CCCC[C@H]2C(=O)O[C@H]([C@H](C)C[C@@H]2CC[C@@H](O)[C@H](O)C2)CC1 | 11 | 97* | 9 | 43* | 12 | 8
CCOC(=O)Cc1cc(O)cc(O)c1C(=O)CCCCCC(C)O (centres undefined) | -2 | -1 | -2 | -3 | -8 | -4
O=C(COC(=O)c1ccccc1OCc1ccccc1)Nc1ccc(Cl)cc1 | -5 | 36* | 7 | 13 | 12 | 11
CCOc1cc(C2C3=C(CC(c4ccccc4)CC3=O)Nc3ccccc3N2C(=O)C(F)(F)F)ccc1OCc1ccc(Cl)cc1 (centres undefined) | 10 | 7 | 0 | 0 | 23 | 0
O=C1CN(C(=O)COc2cccc3ccccc23)c2ccccc2N1 | 0 | 23 | 5 | 2 | 84* | -3
O=C(CNS(=O)(=O)c1cccs1)Nc1ccc2c(c1)OCCO2 | -4 | 18 | -2 | -3 | 6 | -4
CCc1nc2c(c(=O)c3ccccc3n2C)c(=O)n1-c1ccc(C)cc1 | -5 | · | 33* | 1 | 31* | 5
O=C(NCc1ccc2c(c1)OCCCO2)c1ccc2c(c1)OCCCO2 | -1 | 1 | 1 | -4 | 2 | 0
Cc1cc(Cl)ccc1OCC(=O)Nc1ccccc1 | -14 | -6 | 0 | -3 | 0 | 2
Cc1sc(NC(=O)CN2CCc3ccccc3C2)nc1-c1ccc2c(c1)CCN2C(=O)C1CCCCC1 | -10 | -2 | -2 | -26 | 76* | -7
Cc1ccccc1-n1c(=O)[nH]c2c(c1=O)C(C)(C)Cc1ccccc1-2 | 2 | 7 | -2 | 3 | 6 | 2
Cc1ccc(NC(=O)CCc2ccc(S(=O)(=O)N3CCOCC3)cc2)c(O)c1 | -2 | -5 | -2 | -11 | 47* | -2
COc1ccccc1-n1c(SCC(=O)N2CCc3ccccc32)nnc1-c1ccncc1 | -5 | 3 | 3 | 4 | 0 | -1
Cc1cccc(C(=O)N2CCc3cc(-c4nc(NC(=O)CNc5ccccc5)sc4C)ccc32)c1 | -21 | 17 | 8 | 9 | 57* | 19
Cc1ccc2[nH]cc(S(=O)(=O)c3cc(Cl)cc(Cl)c3)c(=O)c2c1 | 13 | -3 | 1 | 7 | 13 | 8
CN(C)c1nc2cc(C(=O)N3CCCC3)sc2n1-c1ccccc1 | 0 | 4 | 7 | 2 | 57* | -6
CCOc1ncccc1C(=O)Nc1ccnn1Cc1ccc(C)s1 | -11 | 11 | 4 | 7 | 2 | 5
CN(CC(=O)Nc1ccc2c(c1)OCO2)S(=O)(=O)c1cccs1 | 0 | 7 | -1 | 5 | 50* | -1
CCn1c(=O)c2nscc2n(CC(=O)NCc2ccccc2)c1=O | -23 | -22 | -1 | -15 | 16 | -14
CC(C)Cn1c(=O)c2nscc2n(CC(=O)Nc2ccc(F)cc2F)c1=O | -35 | 8 | 8 | 14 | 36* | -1
SMILES | USP7 block | USP28 inh | UCHL1 inh | OTUD3 block | USP8 inh | USP10 inh
Cc1nn(-c2cccc(Cl)c2)c(Cl)c1/C=C/C(=O)c1ccc(N2CCOCC2)cc1 | 1 | 0 | -3 | -4 | -64 | -9
NCCNC(=O)NC1CCN(c2nc(-c3cccnc3)nc3ccccc23)CC1 | 2 | 10 | 1 | 5 | -85 | 5
CCOc1ccccc1NC(=O)c1cc(-c2ccncc2)n[nH]1 | 4 | · | -1 | -7 | 0 | 1
OC(c1ccc2c(c1)OCO2)c1ncc(-c2ccc3ccccc3c2)[nH]1 (centres undefined) | 3 | -2 | -1 | -10 | 40* | -6
O=C(C1CCC1)N1CCCn2cnc(Cn3ccnc3)c2C1 | 1 | -3 | 0 | 4 | -47 | 0
COc1ccc(C(=O)Nc2cnc(-c3ccccc3)nc2)cc1 | 2 | -10 | 0 | -7 | 92* | 10
Cc1cccc(C(=O)N2CCC[C@@]3(C[C@@H](Oc4ccccc4F)CO3)C2)n1 | -8 | 1 | 0 | -3 | -3 | -1
O=C(NC(Cc1c[nH]c2ccccc12)c1nc2ccccc2[nH]1)c1ccccc1 (centres undefined) | 0 | -2 | 4 | -22 | 42* | -7
CC(Nc1ccccc1Oc1ccccc1)C(=O)N1CC(=O)Nc2ccccc21 (centres undefined) | -16 | 37* | 2 | -6 | 9 | 5
COc1cccc2c1OCC(NS(=O)(=O)c1cc(C)ccc1C)C2 (centres undefined) | -1 | -3 | 1 | 82* | 5 | 5
O=C(COC(=O)c1ccccc1OCc1ccccc1)Nc1cccc2ccccc12 | 8 | 30* | 2 | 22 | 28 | 6
Nc1ccccc1SCc1noc(-c2cccs2)n1 | -2 | 73* | -1 | -1 | -18 | -1
Cc1ccccc1NC(=O)Cn1c(C)ncc(C(=O)NC2CC2)c1=O | 4 | 2 | 0 | 4 | 3 | -1
Cc1cc(NC(=O)CSc2nnc(-c3ccc4c(c3)OCCO4)o2)no1 | 0 | -11 | 0 | -1 | 31* | -4
CS(=O)(=O)Nc1cccc(CNC(=O)c2nc(-c3ccccc3)n(-c3ccccc3)n2)c1 | -2 | -2 | -1 | -12 | 38* | 1
Cc1cccc(OCc2cc(-c3ccccc3)no2)c1C | 6 | 48* | 5 | 13 | 25 | 8
O=C(NCc1nc(-c2ccc3c(c2)[nH]c(=O)n3C2CCCC2)no1)c1ccccc1 | 0 | 0 | -2 | -20 | 49* | -4
Cc1cc(N2CCN(c3ncccn3)CC2)nc2ccc(NC(=O)C3CC3)cc12 | -6 | 30 | 0 | -1 | -12 | 0
COc1cccc(OC)c1C(=O)Nc1cccc(-c2ccc(N3CCN(C)CC3)nn2)c1 | 5 | 4 | 0 | 0 | 16 | -1
CC(C)(C)c1ccc(/C=C(/C#N)c2nnc3n2CCCCC3)cc1 | -4 | -2 | -2 | -7 | -250 | -4
COC(=O)c1ccccc1NC(=O)CSc1nnc(CNc2ccc(F)cc2)n1CC1CCCO1 (centres undefined) | -4 | 10 | 6 | 10 | 96* | 9
CC(C)CCNC(=O)Cn1cc(S(=O)(=O)Cc2ccccc2)c2ccccc21 | -10 | 0 | -1 | 3 | -10 | 0
